Results reported in PubChem BioAssay (NCI).
Compounds without any hit were thinned out: in the full panel of roughly 83,000, 20% have a hit.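 Percent growth is the endpoint: 0 to 100 indicates growth inhibition (40 means 60% inhibition), 0 means no net growth, and negative values indicate cell death.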 A number with no mark means an inactive call. Activity calls are given as the source filed them. The calls were made as follows: active = growth percent below 10; inactive = the rest.

How the values were obtained:
Assay in all cases: NCI-60 one-dose screen, 48 h (100 = growth as untreated, 0 = no growth, -100 = all killed)
Conditions in all cases: 10 µM
HCT-15 colon = test system: HCT-15 colon
HT29 colon = test system: HT29 colon
SNB-75 CNS = test system: SNB-75 CNS
SNB-19 CNS = test system: SNB-19 CNS
U251 CNS = test system: U251 CNS
PC-3 prostate = test system: PC-3 prostate
SK-MEL-5 melanoma = test system: SK-MEL-5 melanoma
UACC-62 melanoma = test system: UACC-62 melanoma
LOX IMVI melanoma = test system: LOX IMVI melanoma
SK-MEL-28 melanoma = test system: SK-MEL-28 melanoma

| Structure (SMILES) | growth (HCT-15 colon) | growth (HT29 colon) | growth (SNB-75 CNS) | growth (SNB-19 CNS) | growth (U251 CNS) | growth (PC-3 prostate) | growth (SK-MEL-5 melanoma) | growth (UACC-62 melanoma) | growth (LOX IMVI melanoma) | growth (SK-MEL-28 melanoma) |
| --- | --- | --- | --- | --- | --- | --- | --- | --- | --- | --- |
| Cc1ccc(/C=C/C(=O)c2ccc(NC(=O)CSc3nnc(-c4c[nH]c5ccccc45)n3-c3ccccc3)cc2)c(C)c1 | 51.4% | 65.5% | 92.6% | 72.2% | 13.1% | 48.6% | 88.3% | 72.8% | 13.3% | 80.9% |
| O=C(Nc1ccc(Cl)c([N+](=O)[O-])c1)Nc1ccc(Cl)c([N+](=O)[O-])c1 | 7.01% (active) | 13.1% | 61.2% | 10.8% | 10.6% | 10.4% | -26.7% (active) | 3.62% (active) | -8.77% (active) | 8.08% (active) |
| Cc1ccc(NC(=O)NCn2c(=O)[nH]c3ccccc3c2=O)cc1 | 92.1% | 109% | 29% | 52.6% | 61.5% | 84.1% | 85.1% | 60.9% | 83.7% | 94.5% |
| CCN1CCN(Cc2ccc(C(=O)Nc3cccc(-c4cn(-c5ccc6oc(=O)ccc6c5)nn4)c3)cc2C(F)(F)F)CC1 | -100% (active) | -100% (active) | -33.2% (active) | -100% (active) | -100% (active) | -40.8% (active) | -100% (active) | -100% (active) | -100% (active) | -100% (active) |
| Cc1ccc2nc(-c3ccc(-c4nnc(SCC(=O)Nc5ccc(Br)cc5)o4)cc3)[nH]c2c1 | 42% | 77.5% | 83.8% | 70.3% | 11.5% | 56.8% | 85.5% | 57.3% | -12.7% (active) | 92.4% |
| COc1ccc(CCN2C(=O)/C(=C/c3csc(C#N)n3)SC2=S)cc1 | -51.7% (active) | -49.4% (active) | 53.2% | 72.2% | 21.4% | 32.8% | 36.6% | -26.6% (active) | -78.5% (active) | -10.9% (active) |
| COc1cc(/C=C/C(=O)c2ccc(F)cc2)ccc1Oc1nc(Nc2ccc(F)cc2)nc(N(C)C)n1 | 37.2% | 60.4% | 72.5% | 68.6% | 9.68% (active) | 63.9% | 40% | 51% | -56.3% (active) | 62% |
| COc1ccc2[nH]c(O)c(N=NC(=O)c3cc(-c4ccc(C)cc4)nc4ccccc34)c2c1 | 62.8% | 113% | 95.4% | 95.1% | 88.5% | 93.6% | 94.6% | 96.5% | 83.5% | 97.5% |
| COc1ccccc1C(=O)NNC(=O)CSc1nc2c(c(=O)[nH]1)CCCC2 | 110% | 113% | 99.3% | 101% | 104% | 83.4% | 99.3% | 95.2% | 96.9% | 110% |
| O=C(Nc1cc(Cl)cc(Cl)c1)Nc1cc(Cl)cc(Cl)c1 | -23.1% (active) | -20.9% (active) | -14.1% (active) | 5.6% (active) | -23.2% (active) | 0.387% (active) | -100% (active) | -66.1% (active) | -91.1% (active) | -12.1% (active) |
| O=C(c1ccc(Cl)cc1)C1[C@H](c2ccccc2Br)[C@@H](c2ccccc2)NC12C(=O)Nc1ccccc12 (stereo not given in full) | 12% | -16% (active) | 33.1% | 31.6% | 21.5% | 17.3% | -15.9% (active) | 7.38% (active) | -69.1% (active) | 44.8% |
| CN1CCN(c2ccc(Nc3nc(NCCCNC(=O)C4CCCCC4)c4sccc4n3)cc2)CC1 | 2.76% (active) | -1.75% (active) | 62.9% | 77.3% | 17.1% | 50.6% | 22.3% | 48.5% | 10.2% | -81.3% (active) |
| COc1ccc([C@H]2C(C(=O)c3ccc(Cl)cc3)C3(N[C@@H]2c2ccccc2)C(=O)Nc2ccc(Br)cc23)cc1 (stereo not given in full) | 0.62% (active) | -50.6% (active) | 15.6% | 20.1% | -18% (active) | 17.9% | 8.62% (active) | -55.4% (active) | -100% (active) | 18.9% |
| Cn1cc(/C=N/Nc2cccc(Cl)n2)c2ccccc21 | 28.2% | 44.1% | 70.7% | 76.9% | 56.2% | 58.4% | 71.7% | 67.7% | 50.1% | 104% |
| COc1ccc(-c2ccc(/C=N/NC(=O)c3[nH]c4ccc(Br)cc4c3-c3ccccc3)s2)cc1 | 68.4% | 84.5% | 88.1% | 73.8% | 35.9% | 91.7% | 106% | 45.9% | 75.5% | 105% |
| CCOC(=O)c1sc(N/N=C(\C)c2ccc3c(c2)Nc2ccccc2S3)nc1C | 5.74% (active) | 30% | 97.7% | 49.7% | 27.3% | 21.9% | 20.8% | 32.4% | -58.4% (active) | 39.1% |
| O=C(CN1CCN(c2ncnc3c2cnn3-c2ccccc2)CC1)Nc1nncs1 | -30.7% (active) | -61.5% (active) | -75% (active) | 58.4% | -72.5% (active) | -36.1% (active) | 29.4% | 17.4% | -87.4% (active) | 72.3% |
| CC(=O)C1=C(C)NC(SCC(=O)Nc2ccc(S(=O)(=O)Nc3cc(C)on3)cc2)=NC1c1ccccc1 (stereo not given) | 96.3% | 110% | 102% | 102% | 103% | 109% | 101% | 97.1% | 92.8% | 110% |
| C=C(c1ccc(OC)c(N)c1)c1cc(C)nc2ccccc12 | 3.55% (active) | -20.8% (active) | 21.4% | 10.3% | 7.35% (active) | 31.2% | -55% (active) | 24.1% | 10.3% | 62.4% |
| C/C(=N\N=C\c1ccc(Cl)c([N+](=O)[O-])c1)c1ccc2c(c1)Nc1ccccc1S2 | 50.8% | 35.5% | 109% | 31.2% | -35% (active) | 13.5% | 38.8% | 38.8% | 37.2% | 60.9% |
| COc1cc(NC(=O)c2cc(-c3ccc(F)cc3F)ccc2O)cc(OC)c1OC | 41.1% | 110% | 40.9% | 31.1% | 32.6% | 21.9% | -15.7% (active) | 0.606% (active) | 55.3% | 25% |
| COC(=O)C[C@](O)(CCCC(C)(C)O)C(=O)O[C@H]1C(OC)=C[C@@]23CCC(=O)N2CCc2cc4c(cc2[C@@H]13)OCO4 | 97.8% | 93.6% | 94.6% | 84.4% | 114% | 89.5% | 98.3% | 89.5% | 78% | 103% |
| O=c1[nH]c2ccccc2cc1CSc1ccc(Nc2nccc(-c3ccc(C(F)(F)F)cc3)n2)cc1 | 29.7% | 28.8% | 19.1% | 33.1% | -26.4% (active) | 43.8% | 89.2% | 81.9% | 15.5% | 78.7% |
| O=c1[nH]c2ccc(Cl)cc2cc1CSc1ccc(Nc2nccc(-c3ccc(Cl)cc3)n2)cc1 | 16.3% | 44.9% | 101% | 77.5% | 21% | 34.4% | 97% | 100% | 35.8% | 98.7% |
| CS(=O)(=O)Nc1ccc(-c2ccc3c(c2)ncn3-c2ccc(NC(=O)Nc3ccc(Cl)c(C(F)(F)F)c3)cc2)cc1 | -91.3% (active) | -84.1% (active) | -42% (active) | -89.3% (active) | -87.4% (active) | -57.5% (active) | -97.7% (active) | -85.8% (active) | -97% (active) | -78.1% (active) |
| O=c1oc2ccc(-c3ccc(F)cc3F)cc2c(=O)n1-c1ccc(Cl)c(C(F)(F)F)c1 | -12% (active) | 9.55% (active) | -4.03% (active) | 14.7% | 7.99% (active) | 0.205% (active) | -91.4% (active) | -54.1% (active) | -38.6% (active) | -20.1% (active) |
